Measured values as given in the supplement of paper PMC9446081.
± gives the standard deviation of the averaged measurements.

Experiments:
Experiment in all cases: relative enzymatic activity vs untreated control (fraction); higher = less inhibition
Conditions in all cases: 100 µM; incubation time: 2 h at 37 C
DNA gyrase = tested on: DNA gyrase
Method: (§1)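 In vitro enzymatic inhibition assays (ProFoldin kits) for 12 purified essential E. coli enzymes or complexes, each treated with 218 active antibacterial compounds at 100 µM for 2 h at 37°C. Read-outs were fluorescence or absorbance (phosphate detection, dye binding), converted to activity via standard curves and expressed relative to untreated DMSO controls.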

DNA helicase = DNA helicase (UniProt P0ACB1)
Chain of DNA helicase (P0ACB1 whole entry): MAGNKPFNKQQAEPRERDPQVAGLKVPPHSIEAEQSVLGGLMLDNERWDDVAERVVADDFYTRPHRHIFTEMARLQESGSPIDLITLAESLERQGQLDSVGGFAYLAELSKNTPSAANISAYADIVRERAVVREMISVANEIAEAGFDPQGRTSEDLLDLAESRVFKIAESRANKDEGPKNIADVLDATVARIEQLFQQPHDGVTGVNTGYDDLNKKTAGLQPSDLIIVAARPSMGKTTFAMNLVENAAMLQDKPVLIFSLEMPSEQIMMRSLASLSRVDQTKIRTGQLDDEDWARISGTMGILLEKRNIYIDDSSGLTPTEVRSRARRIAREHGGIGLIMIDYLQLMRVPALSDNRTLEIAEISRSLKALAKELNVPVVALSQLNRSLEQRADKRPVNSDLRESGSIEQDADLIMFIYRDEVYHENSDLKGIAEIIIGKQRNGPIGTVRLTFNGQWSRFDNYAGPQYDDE
Method: as §1

DNA ligase = DNA ligase (UniProt B1XA82)
Chain of DNA ligase (B1XA82 whole entry): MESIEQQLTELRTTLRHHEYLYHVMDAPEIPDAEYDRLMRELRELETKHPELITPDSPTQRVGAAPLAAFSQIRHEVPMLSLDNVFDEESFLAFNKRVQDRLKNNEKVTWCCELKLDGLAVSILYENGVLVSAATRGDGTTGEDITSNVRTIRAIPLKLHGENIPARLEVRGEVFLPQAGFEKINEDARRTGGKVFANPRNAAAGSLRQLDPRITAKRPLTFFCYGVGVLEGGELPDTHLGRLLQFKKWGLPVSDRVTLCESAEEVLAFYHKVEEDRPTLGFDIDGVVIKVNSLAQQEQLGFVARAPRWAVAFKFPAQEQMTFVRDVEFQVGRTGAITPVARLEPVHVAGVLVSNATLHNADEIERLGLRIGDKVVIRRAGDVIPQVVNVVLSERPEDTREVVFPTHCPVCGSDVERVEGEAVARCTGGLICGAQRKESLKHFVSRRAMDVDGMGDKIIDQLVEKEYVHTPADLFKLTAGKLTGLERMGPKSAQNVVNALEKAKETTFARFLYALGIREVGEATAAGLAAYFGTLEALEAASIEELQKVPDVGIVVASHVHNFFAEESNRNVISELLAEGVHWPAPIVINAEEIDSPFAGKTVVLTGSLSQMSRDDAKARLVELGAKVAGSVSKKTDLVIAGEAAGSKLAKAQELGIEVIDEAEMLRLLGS
Method: as §1

DNA polymerase = DNA polymerase (UniProt P10443)
Chain of DNA polymerase (P10443 whole entry): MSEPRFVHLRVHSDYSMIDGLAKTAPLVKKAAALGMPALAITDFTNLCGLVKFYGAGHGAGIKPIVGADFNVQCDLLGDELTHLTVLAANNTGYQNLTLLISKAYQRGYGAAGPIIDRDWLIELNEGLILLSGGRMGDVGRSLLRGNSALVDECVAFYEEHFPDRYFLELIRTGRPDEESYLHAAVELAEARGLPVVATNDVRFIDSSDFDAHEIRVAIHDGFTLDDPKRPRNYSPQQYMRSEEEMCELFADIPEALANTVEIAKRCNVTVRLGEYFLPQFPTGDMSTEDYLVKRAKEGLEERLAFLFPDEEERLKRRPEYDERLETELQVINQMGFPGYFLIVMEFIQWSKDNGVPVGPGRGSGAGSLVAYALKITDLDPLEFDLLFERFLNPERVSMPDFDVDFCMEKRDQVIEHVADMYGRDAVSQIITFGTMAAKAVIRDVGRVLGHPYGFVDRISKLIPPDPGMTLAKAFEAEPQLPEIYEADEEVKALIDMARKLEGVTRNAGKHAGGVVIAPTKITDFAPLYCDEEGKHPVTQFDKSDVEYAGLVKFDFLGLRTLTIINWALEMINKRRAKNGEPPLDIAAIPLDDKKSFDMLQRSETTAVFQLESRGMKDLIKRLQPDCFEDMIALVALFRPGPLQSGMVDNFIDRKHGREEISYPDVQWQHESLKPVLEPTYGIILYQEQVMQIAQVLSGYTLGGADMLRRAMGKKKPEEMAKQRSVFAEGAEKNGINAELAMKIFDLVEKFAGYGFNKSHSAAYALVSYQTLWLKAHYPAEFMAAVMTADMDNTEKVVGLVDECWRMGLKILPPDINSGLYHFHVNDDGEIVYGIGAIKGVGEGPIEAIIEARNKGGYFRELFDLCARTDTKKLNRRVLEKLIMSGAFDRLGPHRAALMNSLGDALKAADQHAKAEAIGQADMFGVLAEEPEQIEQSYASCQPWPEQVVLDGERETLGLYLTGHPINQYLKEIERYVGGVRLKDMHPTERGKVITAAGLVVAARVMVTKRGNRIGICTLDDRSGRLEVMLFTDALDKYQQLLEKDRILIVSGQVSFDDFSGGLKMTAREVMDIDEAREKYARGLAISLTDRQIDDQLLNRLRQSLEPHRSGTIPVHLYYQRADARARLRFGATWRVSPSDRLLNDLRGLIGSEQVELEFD
Method: as §1

DNA primase = DNA primase (UniProt P0ABS7)
Chain of DNA primase (P0ABS7 whole entry): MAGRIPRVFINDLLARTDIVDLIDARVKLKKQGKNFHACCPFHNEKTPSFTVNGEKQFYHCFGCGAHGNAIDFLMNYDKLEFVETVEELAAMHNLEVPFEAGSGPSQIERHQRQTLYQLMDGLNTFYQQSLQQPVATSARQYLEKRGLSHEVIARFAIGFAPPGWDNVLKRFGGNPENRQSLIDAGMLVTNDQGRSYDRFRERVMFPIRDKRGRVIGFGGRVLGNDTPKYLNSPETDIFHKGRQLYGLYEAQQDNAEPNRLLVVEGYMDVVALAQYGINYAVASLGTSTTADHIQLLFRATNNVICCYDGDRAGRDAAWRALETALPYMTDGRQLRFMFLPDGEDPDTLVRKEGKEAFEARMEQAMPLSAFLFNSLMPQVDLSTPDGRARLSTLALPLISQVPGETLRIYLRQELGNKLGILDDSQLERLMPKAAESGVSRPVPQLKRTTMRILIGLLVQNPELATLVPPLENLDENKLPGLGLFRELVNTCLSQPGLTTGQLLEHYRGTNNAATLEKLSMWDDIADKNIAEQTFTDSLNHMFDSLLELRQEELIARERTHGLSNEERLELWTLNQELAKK
Method: as §1

GlmU = GlmU (UniProt A7ZTU1)
Chain of GlmU (A7ZTU1 whole entry, looked up): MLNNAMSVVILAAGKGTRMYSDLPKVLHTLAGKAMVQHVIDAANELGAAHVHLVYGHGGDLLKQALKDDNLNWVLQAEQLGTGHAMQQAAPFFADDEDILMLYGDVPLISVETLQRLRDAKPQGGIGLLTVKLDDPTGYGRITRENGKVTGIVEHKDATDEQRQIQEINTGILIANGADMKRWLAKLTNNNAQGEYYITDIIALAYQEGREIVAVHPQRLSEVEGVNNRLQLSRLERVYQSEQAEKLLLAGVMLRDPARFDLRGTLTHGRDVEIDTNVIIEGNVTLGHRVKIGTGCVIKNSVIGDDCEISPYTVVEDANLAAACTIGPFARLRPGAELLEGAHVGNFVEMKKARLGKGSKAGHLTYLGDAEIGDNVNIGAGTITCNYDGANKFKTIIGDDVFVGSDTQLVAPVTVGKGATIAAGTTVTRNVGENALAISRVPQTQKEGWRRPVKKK
Method: as §1

Guanlyate kinase = Guanlyate kinase (UniProt Q0TBG1)
Chain of Guanlyate kinase (Q0TBG1 whole entry): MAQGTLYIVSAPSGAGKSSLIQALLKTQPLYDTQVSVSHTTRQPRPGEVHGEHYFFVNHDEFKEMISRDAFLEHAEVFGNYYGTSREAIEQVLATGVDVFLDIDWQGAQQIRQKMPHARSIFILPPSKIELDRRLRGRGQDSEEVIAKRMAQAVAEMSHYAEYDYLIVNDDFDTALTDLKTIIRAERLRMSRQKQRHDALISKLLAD
Method: as §1

MurA = MurA (UniProt Q3YX52)
Chain of MurA (Q3YX52 whole entry): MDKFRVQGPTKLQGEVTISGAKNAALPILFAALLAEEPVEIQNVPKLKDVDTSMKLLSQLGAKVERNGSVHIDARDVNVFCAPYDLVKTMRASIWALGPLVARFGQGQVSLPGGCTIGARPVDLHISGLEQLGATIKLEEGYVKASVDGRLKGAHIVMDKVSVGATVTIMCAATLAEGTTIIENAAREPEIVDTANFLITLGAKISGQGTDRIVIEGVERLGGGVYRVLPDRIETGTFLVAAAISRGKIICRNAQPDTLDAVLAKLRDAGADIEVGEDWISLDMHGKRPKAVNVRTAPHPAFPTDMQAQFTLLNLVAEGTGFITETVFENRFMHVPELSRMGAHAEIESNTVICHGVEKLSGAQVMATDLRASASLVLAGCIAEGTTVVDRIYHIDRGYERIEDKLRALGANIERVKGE
Method: as §1

MurD = biological target: T1, MurD (UniProt P14900)
T1 sequence (whole entry): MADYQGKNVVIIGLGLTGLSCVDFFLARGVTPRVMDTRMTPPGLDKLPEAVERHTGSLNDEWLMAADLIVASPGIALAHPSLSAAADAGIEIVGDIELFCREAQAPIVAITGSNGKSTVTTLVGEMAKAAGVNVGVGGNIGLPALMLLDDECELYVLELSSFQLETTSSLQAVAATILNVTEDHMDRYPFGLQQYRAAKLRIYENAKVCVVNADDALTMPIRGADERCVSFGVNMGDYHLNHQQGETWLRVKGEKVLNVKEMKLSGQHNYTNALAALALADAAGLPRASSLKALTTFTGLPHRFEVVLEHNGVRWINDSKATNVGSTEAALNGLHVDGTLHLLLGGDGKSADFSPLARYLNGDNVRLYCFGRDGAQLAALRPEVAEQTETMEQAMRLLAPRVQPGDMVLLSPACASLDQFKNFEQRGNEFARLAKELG
Method: as §1

MurF = biological target: T2, MurF (UniProt P11880)
T2 sequence (whole entry): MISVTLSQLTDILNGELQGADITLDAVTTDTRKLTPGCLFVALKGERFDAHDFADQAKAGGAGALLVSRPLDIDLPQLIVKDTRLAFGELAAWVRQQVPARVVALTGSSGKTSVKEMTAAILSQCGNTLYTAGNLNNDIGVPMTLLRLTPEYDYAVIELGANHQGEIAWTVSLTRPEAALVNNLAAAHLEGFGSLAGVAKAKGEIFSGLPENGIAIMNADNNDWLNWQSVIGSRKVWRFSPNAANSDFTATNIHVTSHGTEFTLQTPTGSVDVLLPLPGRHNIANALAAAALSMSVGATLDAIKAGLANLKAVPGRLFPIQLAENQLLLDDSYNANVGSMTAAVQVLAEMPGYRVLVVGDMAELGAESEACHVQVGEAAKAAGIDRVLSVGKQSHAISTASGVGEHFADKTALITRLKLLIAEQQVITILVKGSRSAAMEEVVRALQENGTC
Method: as §1

RNA polymerase = tested on: RNA polymerase
Method: as §1

SMILES	relative enzymatic activity (DNA gyrase)	relative enzymatic activity (DNA helicase)	relative enzymatic activity (DNA ligase)	relative enzymatic activity (DNA polymerase)	relative enzymatic activity (DNA primase)	relative enzymatic activity (GlmU)	relative enzymatic activity (Guanlyate kinase)	relative enzymatic activity (MurA)	relative enzymatic activity (MurD)	relative enzymatic activity (MurF)	relative enzymatic activity (RNA polymerase)
CN(C)CCOC(c1ccccc1)c1ccccc1.Cn1c(=O)c2[nH]c(Cl)nc2n(C)c1=O	0.811 ± 0.45	0.604 ± 0.17	1.01 ± 0.12	1.32 ± 0.34	0.75 ± 0.22	0.939 ± 0.018	1.05 ± 0.066	0.697 ± 0.022	0.596 ± 0.39	0.534 ± 0.75	0.923 ± 0.069
CCN1CCN(C(=O)NC(C(=O)NC2C(=O)N3C2SC(C)(C)C3C(=O)[O-])c2ccccc2)C(=O)C1=O.[Na+] (configuration not stated)	0.801 ± 0.4	0.634 ± 0.2	1.1 ± 0.11	1.32 ± 0.43	0.757 ± 0.24	0.886 ± 0.12	0.965 ± 0.12	0.612 ± 0.16	0.587 ± 0.41	0.938 ± 0.29	0.916 ± 0.077
NC[C@H]1O[C@H](O[C@H]2[C@H](O)[C@@H](O[C@H]3O[C@H](CO)[C@@H](O)[C@H](N)[C@H]3O)[C@H](N)C[C@@H]2N)[C@H](N)[C@@H](O)[C@@H]1O	0.315 ± 0.23	0.151 ± 0.041	0.868 ± 0.093	0.916 ± 0.35	0.46 ± 0.095	0.992 ± 0.076	0.3862 ± 0.0032	0.686 ± 0.15	0.605 ± 0.41	0.975 ± 0.24	0.781 ± 0.22
Nc1ncn(C2OC(CO)C(O)C2O)c(=O)n1 (configuration not stated)	0.722 ± 0.32	0.653 ± 0.16	1.318 ± 0.003	1.27 ± 0.31	0.709 ± 0.21	1.14 ± 0.13	0.934 ± 0.14	0.786 ± 0.13	0.61 ± 0.4	0.987 ± 0.21	1.01 ± 0.18
Cc1cc(C(C)(C)CC(C)(C)C)ccc1OCCOCC[N+](C)(C)Cc1ccccc1.[Cl-]	0.0681 ± 0.096	0.0148 ± 0.0016	1.09 ± 0.19	0.247 ± 0.011	0.55 ± 0.034	0.409 ± 0.4	0.428 ± 0.034	0.0365 ± 0.0028	0.0983 ± 0.021	0.477 ± 0.33	0.664 ± 0.036
CON=C(C(=O)NC1C(=O)N2C(C(=O)O)=C(C[N+]3(C)CCCC3)CSC12)c1csc(N)n1.[Cl-] (configuration not stated)	0.384 ± 0.0047	0.431 ± 0.059	1.345 ± 0.0088	1.28 ± 0.35	0.724 ± 0.23	0.969 ± 0.022	1.02 ± 0.026	0.222 ± 0.0031	0.568 ± 0.37	0.962 ± 0.17	0.897 ± 0.023
NC(=O)[C@@H]1C(=O)C[C@@H]2C[C@@H]3Cc4cccc(O)c4C(=O)[C@@H]3C(=O)[C@]2(O)C1=O	1.02 ± 0.18	0.519 ± 0.062	0.963 ± 0.042	0.976 ± 0.11	0.822 ± 0.017	1.08 ± 0.021	0.796 ± 0.086	0.328 ± 0.11	0.62 ± 0.39	1.01 ± 0.2	0.715 ± 0.048
N[C@@H]1CN(c2c(F)cc3c(=O)c(C(=O)O)cn([C@@H]4C[C@@H]4F)c3c2Cl)CC12CC2	0.186 ± 0.26	0.435 ± 0.025	0.852 ± 0.06	1.1 ± 0.085	0.84 ± 0.012	0.987 ± 0.012	1 ± 0.11	0.524 ± 0.094	0.591 ± 0.41	1.31 ± 0.28	0.979 ± 0.15
CO/N=C(\C(=O)N[C@@H]1C(=O)N2C(C(=O)O)=C(C)CS[C@H]12)c1csc(N)n1	0.614 ± 0.47	0.628 ± 0.2	0.904 ± 0.086	0.906 ± 0.062	0.822 ± 0.035	1.018 ± 0.0077	0.836 ± 0.015	0.479 ± 0.18	0.613 ± 0.43	0.979 ± 0.21	0.826 ± 0.098
CC1COc2c(N3CCN(C)CC3)c(F)cc3c(=O)c(C(=O)O)cn1c23 (configuration not stated)	0.0425 ± 0.06	0.698 ± 0.077	1.39 ± 0.046	1.3 ± 0.35	0.722 ± 0.2	1.1 ± 0.2	0.937 ± 0.12	0.757 ± 0.05	0.584 ± 0.4	0.976 ± 0.2	1.16 ± 0.38
CCn1cc(C(=O)O)c(=O)c2cc(F)c(N3CCNCC3)nc21	0.00427 ± 0.006	0.582 ± 0.19	1.03 ± 0.25	0.579 ± 0.52	0.684 ± 0.19	1 ± 0.017	0.761 ± 0.07	0.839 ± 0.13	0.573 ± 0.39	0.982 ± 0.23	0.833 ± 0.03
CON=C1CN(c2nc3c(cc2F)c(=O)c(C(=O)O)cn3C2CC2)CC1CN.CS(=O)(=O)O (configuration not stated)	0.058 ± 0.082	0.479 ± 0.14	1.09 ± 0.24	1.26 ± 0.31	0.805 ± 0.059	0.919 ± 0.027	0.856 ± 0.23	0.4853 ± 0.00068	0.503 ± 0.35	0.919 ± 0.19	0.88 ± 0.012
NCC1OC(OC2C(N)CC(N)C(OC3OC(CO)C(O)C(N)C3O)C2O)C(N)CC1O (configuration not stated)	1.2 ± 0.12	0.45 ± 0.37	1.02 ± 0.084	1.33 ± 0.47	0.71 ± 0.18	0.979 ± 0.048	1 ± 0.013	0.82 ± 0.12	0.611 ± 0.4	0.932 ± 0.15	0.809 ± 0.04
CN(C)c1ccc(O)c2c1CC1CC3C(N(C)C)C(O)=C(C(N)=O)C(=O)C3(O)C(O)=C1C2=O.Cl (configuration not stated)	0.541 ± 0.071	0.129 ± 0.0081	0.831 ± 0.21	0.908 ± 0.4	0.4515 ± 0.0044	0.955 ± 0.066	0.577 ± 0.027	0.0902 ± 0.0036	0.602 ± 0.4	0.939 ± 0.18	0.184 ± 0.083
CC1C(NC(=O)C(=NOC(C)(C)C(=O)O)c2csc(N)n2)C(=O)N1S(=O)(=O)O (configuration not stated)	0.879 ± 0.42	0.582 ± 0.14	1.36 ± 0.2	0.711 ± 0.38	0.832 ± 0.01	0.903 ± 0.016	0.908 ± 0.068	0.798 ± 0.071	0.589 ± 0.39	0.948 ± 0.24	0.844 ± 0.071
CN(C)c1ccc(O)c2c1C[C@H]1C[C@H]3[C@H](N(C)C)C(=O)[C@@H](C(N)=O)C(=O)[C@@]3(O)C(=O)[C@H]1C2=O	0.636 ± 0.27	0.47 ± 0.11	0.8372 ± 0.0039	0.973 ± 0.03	0.776 ± 0.056	1.03 ± 0.019	0.692 ± 0.016	0.306 ± 0.14	0.607 ± 0.43	0.981 ± 0.18	0.686 ± 0.011
NCC[C@H](O)C(=O)N[C@@H]1C[C@H](N)[C@@H](O[C@H]2O[C@H](CN)[C@@H](O)[C@H](O)[C@H]2O)[C@H](O)[C@H]1O[C@H]1O[C@H](CO)[C@@H](O)[C@H](N)[C@H]1O	0.228 ± 0.0032	0.0994 ± 0.0019	0.871 ± 0.16	0.863 ± 0.26	0.508 ± 0.14	0.9473 ± 0.0079	0.438 ± 0.056	0.326 ± 0.1	0.608 ± 0.42	0.979 ± 0.24	0.699 ± 0.083
